# Results from the supplement of paper PMC8728848.
# About 410 targets per protein were measured; listed, in parts, are those with the strongest signals and a random draw of the rest.
# Legend:
# Experiment in all cases: glycan array binding signal (z-score within array); higher = stronger binding
# Settings in all cases: glycan notation: IUPAC condensed, linker removed
# [1] = target: Fuc(a1-2)Gal(b1-4)Glc
# In short: (§1)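 Columns mapping to the same glycan were averaged after glycan names were converted to IUPAC-condensed notation. The data come from 3228 arrays in the Consortium for Functional Glycomics database, limited to those with an available protein sequence. Binding is reported as a within-array Z-score averaged across arrays of one protein sequence and across linkers.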
# [2] = target: Fuc(a1-2)Gal(b1-4)GlcNAc(b1-3)Gal(b1-4)GlcNAc
# In short: as §1
# [3] = target: Fuc(a1-2)Gal6S(b1-4)GlcNAc
# In short: as §1
# [4] = target: Fuc(a1-2)[GalNAc(a1-3)]Gal(b1-4)GlcNAc
# In short: as §1
# [5] = target: Fuc(a1-2)[GalNAc(a1-3)]Gal(b1-4)[Fuc(a1-3)]GlcNAc
# In short: as §1
# [6] = target: Gal(a1-3)Gal(b1-3)GlcNAc
# In short: as §1
# [7] = target: Gal(a1-3)GalNAc
# In short: as §1
# [8] = target: Gal(a1-4)Gal(b1-4)GlcNAc(b1-3)Gal(b1-4)Glc
# In short: as §1
# [9] = target: Gal(a1-4)GlcNAc
# In short: as §1
# [10] = target: Gal(b1-3)[Fuc(a1-4)]GlcNAc(b1-2)Man(a1-3)[Gal(b1-3)[Fuc(a1-4)]GlcNAc(b1-2)Man(a1-6)]Man(b1-4)GlcNAc(b1-4)[Fuc(a1-6)]GlcNAc
# In short: as §1
# [11] = target: Gal(b1-3)[Neu5Ac(a2-6)]GalNAc
# In short: as §1
# [12] = target: Gal(b1-4)Glc6S
# In short: as §1
# [13] = target: Gal(b1-4)GlcNAc(b1-3)GalNAc
# In short: as §1
# [14] = target: Gal(b1-4)GlcNAc(b1-3)[Gal(b1-4)GlcNAc(b1-6)]Gal(b1-4)GlcNAc
# In short: as §1
# [15] = target: Gal3S(b1-4)GlcNAc
# In short: as §1
# [16] = target: Gal3S(b1-4)[Fuc(a1-3)]Glc6S
# In short: as §1
# [17] = target: Gal4S6S(b1-4)GlcNAc
# In short: as §1
# [18] = target: GalNAc(a1-3)GalNAc
# In short: as §1
# [19] = target: GlcA(b1-3)Gal
# In short: as §1
# [20] = target: GlcNAc(a1-4)Gal(b1-4)GlcNAc(b1-3)Gal(b1-4)[Fuc(a1-3)]GlcNAc(b1-3)Gal(b1-4)[Fuc(a1-3)]GlcNAc
# In short: as §1
# [21] = target: GlcNAc(b1-2)Man(a1-3)[GlcNAc(b1-2)Man(a1-6)]Man(b1-4)GlcNAc(b1-4)[Fuc(a1-6)]GlcNAc
# In short: as §1
# [22] = target: GlcNAc3Prop(b1-4)GlcNAc
# In short: as §1
# [23] = target: Kdn(a2-3)Gal(b1-3)GlcNAc
# In short: as §1
# [24] = target: Man(a1-2)Man(a1-2)Man(a1-3)Man
# In short: as §1
# [25] = target: Man(a1-3)[Man(a1-6)]Man
# In short: as §1
# [26] = target: Man(a1-3)[Man(a1-6)]Man(b1-4)GlcNAc(b1-4)GlcNAc
# In short: as §1
# [27] = target: Neu5Ac(a2-3)Gal
# In short: as §1
# [28] = target: Neu5Ac(a2-3)Gal(b1-3)GalNAc
# In short: as §1
# [29] = target: Neu5Ac(a2-3)Gal(b1-3)[Neu5Ac(a2-3)Gal(b1-4)]GlcNAc
# In short: as §1
# [30] = target: Neu5Ac(a2-3)Gal(b1-4)GlcNAc(b1-3)GalNAc
# In short: as §1
# [31] = target: Neu5Ac(a2-3)Gal(b1-4)GlcNAc6S
# In short: as §1
# [32] = target: Neu5Ac(a2-3)Gal(b1-4)[Fuc(a1-3)]GlcNAc
# In short: as §1
# [33] = target: Neu5Ac(a2-3)Gal(b1-4)[Fuc(a1-3)]GlcNAc(b1-6)[Gal(b1-3)]GalNAc
# In short: as §1
# [34] = target: Neu5Ac(a2-6)Gal(b1-4)GlcNAc(b1-3)Gal(b1-4)[Fuc(a1-3)]GlcNAc(b1-3)Gal(b1-4)[Fuc(a1-3)]GlcNAc
# In short: as §1
binder,measurement,setting,value
"LERP (Drosophila melanogaster), B7Z0Q8 (protein) MRCSLQKDCAAPTQENFRQMRFPIVISLLLLLFCSGESVAADAANQLKFSTTECKLKEPIYGSTFDFSGLHSDLAHVVKSMNIGGDQFEFNICGNLSRTCNGESNVAACLKRQGKEYILGRQHELFYNNGNMFLKYKSGAKCDNGTADKPNYQLHVMFSCDYTLDAQPMHVTPYANEVCSFYISYRTPLACLSIPEGLQSNSCRVGDTKSNGTFDLMPLSDSNYHTSNRQGAFFVINVCKPVLYGENSMCPAGSSVCLFDSKATNPKERFINFGNVQTHPVVEKGQLLLRHESPTPCAKNSSANYTSVIYFSCDKFIRNAHPEFAGLGADSCTYQFNFATPLACNDLKPCTAFTSTNELLDLSSLSSKPARTLLKDGKNYTIAVCAHAGAPCQENGGACYEQNSTTISLGNSNSQLRFNQTGSLYLLYEDGAECSTATGMRRWSTKIEFVCANNATKDNGASTAGGSDSLKIIEDSNCQLLIQYQTPLACREPIRCKATTYVDHTNDGLGSSGDELIDLTPLISATDNYEARVELPASMEHLVPKTTKFFLNVCRPLVPKYQLGCAGGSAACMAKVTAAGAPEEERSMGFPLVSLTQRNRTFAELAYLKGDPCPTDNTSELSTHILFNCNMRAGRGQPVLRSVEDCAYRFEWETNVFCPPHECTFSADTCDLVHDELGRRFNFKSAPFTKDGKIEIDYNATKMSVNICGAHRKAMTDYSQALVNIFFTHESPNCGREGTMNVQIRLICSDQTESSSTISSDQQCNLLYVQRTPSICEFLSLGATQQNFESNGSTSSSTSSSSTSTTTSTTTQASPAGKPTKAATSTTTTTVGPDPAATPIGPTASVGTILGAILSVTFCVTCLGLLAFSPARRQRIRRLFRRSNSAVRYSRVQSNEEANLLLEPNGEFTESDDDMLL",glycan array binding signal (z-score),[1],-1.18
same,glycan array binding signal (z-score),[2],0.534
same,glycan array binding signal (z-score),[3],-0.168
same,glycan array binding signal (z-score),[4],0.43
same,glycan array binding signal (z-score),[5],1.65
same,glycan array binding signal (z-score),[6],-0.704
same,glycan array binding signal (z-score),[7],-0.56
same,glycan array binding signal (z-score),[8],2.8
same,glycan array binding signal (z-score),[9],-0.583
same,glycan array binding signal (z-score),[10],5.88
same,glycan array binding signal (z-score),[11],-0.837
same,glycan array binding signal (z-score),[12],-0.389
same,glycan array binding signal (z-score),[13],0.146
same,glycan array binding signal (z-score),[14],-0.458
same,glycan array binding signal (z-score),[15],-0.01
same,glycan array binding signal (z-score),[16],1.16
same,glycan array binding signal (z-score),[17],0.955
same,glycan array binding signal (z-score),[18],-0.435
same,glycan array binding signal (z-score),[19],-0.753
same,glycan array binding signal (z-score),[20],3.64
same,glycan array binding signal (z-score),[21],6.93
same,glycan array binding signal (z-score),[22],-0.064
same,glycan array binding signal (z-score),[23],-0.084
same,glycan array binding signal (z-score),[24],5.38
same,glycan array binding signal (z-score),[25],-0.079
same,glycan array binding signal (z-score),[26],2.66
same,glycan array binding signal (z-score),[27],-0.653
same,glycan array binding signal (z-score),[28],0.949
same,glycan array binding signal (z-score),[29],-0.204
same,glycan array binding signal (z-score),[30],0.38
same,glycan array binding signal (z-score),[31],0.734
same,glycan array binding signal (z-score),[32],-1.2
same,glycan array binding signal (z-score),[33],2.71
same,glycan array binding signal (z-score),[34],-0.095
